Growth data for 12 compounds are collected here from PubChem BioAssay (NCI).

Several values for one entry are separate records, joined by “and”; a condition that tells them apart may be missing. Identical values can stand only once. This is part of a sample that, as a whole, favours compounds with a hit. Of some 83,000 tested, about 20% had one in any assay.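 Results are percent growth after 48 hours of single-concentration exposure. 100 means growth as in untreated cells, lower positive values show inhibition; negative values down to -100 show cell death.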 Values without a mark were called inactive. Activity calls are given as the source filed them. The calls were made as follows: active = growth percent below 10; inactive = the rest.

Some test systems named below: SK-MEL-2 melanoma; EKVX NSCLC; UO-31 renal; ACHN renal; CAKI-1 renal; A498 renal; HL-60(TB) leukemia; CCRF-CEM leukemia.
Holding throughout (test): NCI-60 one-dose screen, 48 h (100 = growth as untreated, 0 = no growth, -100 = all killed)
The test system of a further assay is SN12C renal. As to conditions: 10 µM unless noted.
The next assay has as its system TK-10 renal. The conditions noted are these: 10 µM unless noted.

`O=C(O)c1ccccc1N(CCO)CCCl`: the growth in the assay on SK-MEL-2 melanoma (10 µM unless noted) is 116%; with EKVX NSCLC (10 µM unless noted), 118%; in the assay on SN12C renal it was 98.3%; in the assay with UO-31 renal (10 µM unless noted) it was 88.2%; with TK-10 renal, 117%; in the assay on ACHN renal (10 µM unless noted), 95%. For the same compound, the growth is 112% in the assay with CAKI-1 renal (10 µM unless noted), 100% in the assay on A498 renal (10 µM unless noted), 53.8% in the assay on HL-60(TB) leukemia (10 µM unless noted) and -3.53% (active) in the assay on CCRF-CEM leukemia (10 µM unless noted).

`O=c1[nH]c(=O)[nH]c(=O)[nH]1`: the growth was 66.7% with SK-MEL-2 melanoma (10 µM unless noted); 110% in the assay on EKVX NSCLC (10 µM unless noted); 120% in the assay with SN12C renal; 95.3% with UO-31 renal (10 µM unless noted); 140% with TK-10 renal; 161% in the assay with ACHN renal (10 µM unless noted). For the same compound, the growth in the assay on CAKI-1 renal (10 µM unless noted) was 92.7%; with A498 renal (10 µM unless noted), 129%; in the assay with HL-60(TB) leukemia (10 µM unless noted), 88.8%.

Consider `C/C(=C\c1ccn(-c2ccc(N)c(C(F)(F)F)c2)n1)[C@@H]1C[C@@H]2O[C@]2(C)CCC[C@H](C)[C@H](O)[C@@H](C)C(=O)C(C)(C)[C@@H](O)CC(=O)O1`, for which the growth in the assay on SK-MEL-2 melanoma (10 µM unless noted) was 45.1%; in the assay with EKVX NSCLC (10 µM unless noted), 39.7%; in the assay with SN12C renal it was 41.3%; in the assay with UO-31 renal (10 µM unless noted), 32.7%; in the assay with TK-10 renal, 52.6%; with ACHN renal (10 µM unless noted), 46.3%. Besides, the growth is 52.1% with CAKI-1 renal (10 µM unless noted), 22.6% in the assay with A498 renal (10 µM unless noted), 7.41% (active) in the assay on HL-60(TB) leukemia (10 µM unless noted) and 14.3% in the assay on CCRF-CEM leukemia (10 µM unless noted).

As for `CC[C@H](CC[C@@H](C)[C@H]1CC[C@H]2[C@@H]3CC[C@H]4C[C@]5(CC[C@]4(C)[C@H]3CC[C@]12C)OO[C@](C)(C(F)(F)F)O5)C(C)C`, the growth in the assay with SK-MEL-2 melanoma (10 µM unless noted) is 101%; with EKVX NSCLC (10 µM unless noted) it was 96.2%; in the assay with SN12C renal it was 81.2%; in the assay with UO-31 renal (10 µM unless noted) it was 78.8%; in the assay on TK-10 renal, 109%; in the assay with ACHN renal (10 µM unless noted) it was 98.7%. In addition, the growth was 81.7% in the assay on CAKI-1 renal (10 µM unless noted), 97.3% in the assay on A498 renal (10 µM unless noted), 106% in the assay with HL-60(TB) leukemia (10 µM unless noted) and 100% in the assay on CCRF-CEM leukemia (10 µM unless noted).

For the compound `O=C(O)c1ccc(=O)[nH]c1`, the growth in the assay with SK-MEL-2 melanoma (10 µM unless noted) was 85.4% and 102%; in the assay with EKVX NSCLC (10 µM unless noted), 111% and 98.7%; with SN12C renal, 88.4% and 95.5%; with UO-31 renal (10 µM unless noted), 92.2% and 88%; in the assay with TK-10 renal, 94.8% and 97.5%; in the assay on ACHN renal (10 µM unless noted) it was 100% and 106%. Also, the growth in the assay on CAKI-1 renal (10 µM unless noted) was 98.3%; with A498 renal (10 µM unless noted) it was 63.4% and 107%; with HL-60(TB) leukemia (10 µM unless noted), 109% and 102%; in the assay with CCRF-CEM leukemia (10 µM unless noted), 106% and 95.4%.

Turning to `O=C(O)CCCc1ccc(N(CCCl)CCCl)cc1`, the growth was 102% and 109% in the assay with SK-MEL-2 melanoma (10 µM); 100% in the assay on SK-MEL-2 melanoma (75 µM); 101% with EKVX NSCLC (10 µM); 82.2% in the assay on EKVX NSCLC (75 µM); 83.4% and 89.5% with UO-31 renal (10 µM); 28.8% in the assay on UO-31 renal (75 µM). Besides, the growth was 72.4% and 38.8% in the assay with ACHN renal (10 µM); -12.3% (active) in the assay on ACHN renal (75 µM); 57.9% and 34.2% in the assay with CAKI-1 renal (10 µM); -12.5% (active) in the assay with CAKI-1 renal (75 µM); 115% and 99.6% in the assay with A498 renal (10 µM); 68.5% in the assay on A498 renal (75 µM). The growth is 19.6% in the assay with HL-60(TB) leukemia (10 µM); 3.35% (active) in the assay with HL-60(TB) leukemia (75 µM); 71.9% and 46.6% with CCRF-CEM leukemia (10 µM); -7.66% (active) in the assay with CCRF-CEM leukemia (75 µM).

For the compound `COC(=O)CCP(CCC(=O)OC)c1ccccc1`, the growth is 110% in the assay with SK-MEL-2 melanoma (10 µM unless noted); 93.9% in the assay on EKVX NSCLC (10 µM unless noted); 99.5% in the assay with SN12C renal; 91.4% with UO-31 renal (10 µM unless noted); 109% in the assay on TK-10 renal; 108% in the assay on ACHN renal (10 µM unless noted). The growth was 94.6% in the assay with CAKI-1 renal (10 µM unless noted), 123% with A498 renal (10 µM unless noted), 98.5% in the assay on HL-60(TB) leukemia (10 µM unless noted) and 109% in the assay with CCRF-CEM leukemia (10 µM unless noted).

Take `O=C(O)CNCP(=O)(O)O`: the growth with SK-MEL-2 melanoma (10 µM unless noted) was 98.5%; with EKVX NSCLC (10 µM unless noted) it was 106%; with SN12C renal, 101%; in the assay on UO-31 renal (10 µM unless noted), 72.8%; in the assay on TK-10 renal, 108%; with ACHN renal (10 µM unless noted), 123%. Further, the growth is 100% with CAKI-1 renal (10 µM unless noted), 117% in the assay with A498 renal (10 µM unless noted), 95.8% in the assay with HL-60(TB) leukemia (10 µM unless noted) and 90.9% in the assay on CCRF-CEM leukemia (10 µM unless noted).

Consider `CC12CCC3C(CCC4CC(O)CCC43C)C1CCC2=O` (centres undefined), for which the growth in the assay on SK-MEL-2 melanoma (10 µM unless noted) is 91.7%; in the assay with EKVX NSCLC (10 µM unless noted) it was 73.4%; in the assay on SN12C renal, 102%; in the assay on UO-31 renal (10 µM unless noted), 94.1%; in the assay on TK-10 renal, 108%; in the assay on ACHN renal (10 µM unless noted), 109%. The growth was 81.5% in the assay with CAKI-1 renal (10 µM unless noted), 162% with A498 renal (10 µM unless noted), 92.3% in the assay with HL-60(TB) leukemia (10 µM unless noted) and 107% with CCRF-CEM leukemia (10 µM unless noted).

As to `O=C1C=C(N2CC2)c2ccccc2C1=O`, the growth was 90.7% with SK-MEL-2 melanoma (10 µM unless noted); 114% in the assay with EKVX NSCLC (10 µM unless noted); 51.2% with SN12C renal; 53.9% in the assay on UO-31 renal (10 µM unless noted); 118% in the assay with TK-10 renal; 21% in the assay on ACHN renal (10 µM unless noted). The growth is 32.3% in the assay with CAKI-1 renal (10 µM unless noted), 102% in the assay on A498 renal (10 µM unless noted), 8.35% (active) in the assay on HL-60(TB) leukemia (10 µM unless noted) and -11.5% (active) with CCRF-CEM leukemia (10 µM unless noted).

On to `O=C(CCCN1CCC2(CC1)C(=O)NCN2c1ccccc1)c1ccc(F)cc1`, for which the growth was 106% and 78.5% in the assay with SK-MEL-2 melanoma (10 µM unless noted); 57.6% and 80.6% in the assay on EKVX NSCLC (10 µM unless noted); 99.6% and 84.2% in the assay with SN12C renal; 77.1% and 66% in the assay with UO-31 renal (10 µM unless noted); 115% and 99.1% in the assay with TK-10 renal; 20.3% in the assay on ACHN renal (10 µM unless noted). The growth in the assay with CAKI-1 renal (10 µM unless noted) was 91.6% and 15.5%; in the assay on A498 renal (10 µM unless noted) it was 50.3% and 30.6%; with HL-60(TB) leukemia (10 µM unless noted) it was 100% and 114%.

For `CCCCn1c(=O)c(C(=O)NCc2ccccc2Cl)c(O)c2ccccc21`, the growth is 94.3% with SK-MEL-2 melanoma (10 µM unless noted); 56.5% in the assay with EKVX NSCLC (10 µM unless noted); 76.7% in the assay on SN12C renal; 73.4% in the assay with UO-31 renal (10 µM unless noted); 84.3% in the assay with TK-10 renal; 81.3% in the assay on ACHN renal (10 µM unless noted). In addition, the growth was 79.6% in the assay with CAKI-1 renal (10 µM unless noted), 71.2% with A498 renal (10 µM unless noted), 60.7% with HL-60(TB) leukemia (10 µM unless noted) and 43.7% in the assay with CCRF-CEM leukemia (10 µM unless noted).
